The supplement of paper PMC6555819

Columns and labels:
Test in all cases: PBM binding z-score (relative to random genomic background probes); higher = stronger binding; sequences stand for … in GC…GCGATTGACAGCGTAGAATGAAGG
[1] = tested on: PPARg:RXRa DBDmut IVT, anti-RXR (DBD mutation: RXRa K156A/R161A, NR concentration 270 nM, RXRa partner concentration 90 nM)
How it was run: (§1)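 Binding buffer was PBS pH 7.4 with 2% milk, 0.02% Triton X-100, 1 mM DTT, 0.2 mg/mL BSA and 0.4 mg/ml salmon testes DNA. In it, ligand-free nuclear receptor dimers were incubated 1 h on custom Agilent 4×180K protein-binding microarrays carrying double-stranded probes. Antibodies against each partner (one per run) detected binding, and z-scores were calculated against random background probes after regression normalization of scanned fluorescence.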

[2] = tested on: PPARg:RXRa IVT, anti-PPARg (NR concentration 270 nM, RXRa partner concentration 90 nM)
How it was run: as §1

[3] = tested on: PPARg DBDmut:RXRa IVT, anti-PPARg (DBD mutation: PPARg1 K132A/R137A, NR concentration 270 nM, RXRa partner concentration 90 nM)
How it was run: as §1

[4] = tested on: PPARg DBDmut IVT, anti-PPARg (DBD mutation: PPARg1 K132A/R137A, NR concentration 270 nM)
How it was run: as §1

[5] = tested on: PPARg homodimer (NR concentration 180 nM)
How it was run: as §1

[6] = tested on: PXR:RXRa (NR concentration 270 nM, RXRa partner concentration 90 nM)
How it was run: as §1

[7] = tested on: PXR homodimer (NR concentration 270 nM)
How it was run: as §1

[8] = tested on: RARa:RXR (NR concentration 270 nM, RXRa partner concentration 90 nM)
How it was run: as §1

[9] = tested on: RARa homodimer (NR concentration 270 nM)
How it was run: as §1

[10] = tested on: RARb:RXRa (NR concentration 270 nM, RXRa partner concentration 90 nM)
How it was run: as §1

[11] = tested on: RARb homodimer (NR concentration 270 nM)
How it was run: as §1

[12] = tested on: RARg:RXRa (NR concentration 270 nM, RXRa partner concentration 90 nM)
How it was run: as §1

[13] = tested on: RARg homodimer (NR concentration 270 nM)
How it was run: as §1

[14] = tested on: RXRa DBDmut IVT, anti-RXR (DBD mutation: RXRa K156A/R161A, NR concentration 90 nM)
How it was run: as §1

[15] = tested on: RXRa homodimer (NR concentration 180 nM)
How it was run: as §1

[16] = tested on: THRa:RXRa (NR concentration 90 nM, RXRa partner concentration 90 nM)
How it was run: as §1

[17] = tested on: THRa homodimer (NR concentration 90 nM)
How it was run: as §1

[18] = tested on: VDR homodimer (NR concentration 270 nM)
How it was run: as §1

Row | Sequence | PBM binding z-score [1] | PBM binding z-score [2] | PBM binding z-score [3] | PBM binding z-score [4] | PBM binding z-score [5] | PBM binding z-score [6] | PBM binding z-score [7] | PBM binding z-score [8] | PBM binding z-score [9] | PBM binding z-score [10] | PBM binding z-score [11] | PBM binding z-score [12] | PBM binding z-score [13] | PBM binding z-score [14] | PBM binding z-score [15] | PBM binding z-score [16] | PBM binding z-score [17] | PBM binding z-score [18]
1 | GGAACGAGGGTAAGTTGATAGCAGAGTTTGATGG | 1.59 | 0.763 | 0.619 | 0.0122 | 0.193 | 0.0431 | 0.405 | -0.00911 | 0.262 | 0.727 | 0.494 | 0.154 | 0.437 | 0.818 | 0.178 | 0.12 | -0.196 | 0.755
2 | TCTTGTAGATCAAGCAGATTAAGAAAGCCTGAGT | 1.46 | 0.135 | -0.162 | 0.384 | -0.288 | 0.232 | -0.000804 | 0.536 | -0.326 | -0.301 | -0.625 | -0.157 | -0.298 | 0.446 | 0.2 | -0.439 | -0.521 | -0.466
3 | ATCTCTAGGGAAAGTTCAGTGAAAGATCGATAGA | 0.291 | 0.739 | 0.561 | 0.968 | 1.06 | 1.52 | 1.46 | 1.38 | 1.07 | 2.61 | 2.2 | 2.01 | 2.11 | 1.12 | 1.21 | 0.605 | 0.0589 | 1.68
4 | CCTACTGGGCCATCAGGTTATTGATATCAACGTT | 4.67 | 4.48 | 0.284 | 0.0128 | 0.249 | -0.153 | -0.0218 | -0.124 | 0.0589 | 0.589 | 0.464 | 0.256 | 0.522 | -0.157 | 0.0138 | 0.797 | 0.712 | -0.275
5 | TCGAGTAGGTTAGTCGGGGCAATCAGCCAACATA | 2.37 | 2.34 | -0.202 | -1.1 | -0.0632 | 0.138 | -0.459 | 0.453 | -0.959 | 0.473 | 0.889 | 0.0718 | 0.25 | 0.255 | 0.0944 | 2.38 | -0.198 | -0.417
6 | AGAATGAGGTTATTAAGATCAAGGAATTGCGGTC | 2.9 | 2.73 | 1.27 | 0.466 | 0.735 | 1.37 | 0.527 | 1.58 | 1.15 | 1.45 | 0.762 | 1.21 | 0.86 | 2.05 | 1.86 | 2.13 | 0.766 | 1.61
7 | ATATGTAGGTTAAGGGCCATTCAGGTTGGTTCGC | 7.52 | 6.88 | 2.91 | 2.4 | 1.27 | 0.874 | 0.768 | 0.938 | 0.601 | 1.5 | 1.36 | 0.896 | 1.04 | 0.622 | 1.21 | 1.17 | 0.32 | 1.15
8 | CCTACTTGGCCAAAGGTCATTGATTCCAATGCTC | 2.53 | 4.83 | 0.228 | 0.876 | 3.67 | 5.46 | 2.07 | 5.85 | 1.65 | 4.57 | 4.5 | 5.37 | 4.64 | 2.06 | 6.05 | 3.3 | 1.25 | 2.51
